Assay results from PubChem BioAssay (NCATS).
Records with an inconclusive call do not appear. Entries that show only a call come without a potency. Active and inactive are the calls of the source. Calls follow the shape of the dose curve; as a rule, active = well fitted inhibition curve with a large enough effect; inconclusive = small, poorly fitted or top-dose-only effect; inactive = flat fitted curve, though single readings scatter.
Potency is read from the fitted curve at half-maximal effect.

What follows are molecules tested on Zika virus NS2B-NS3 protease (assay: Primary screen GU AMC qHTS for Zika virus inhibitors (AID 1347154; also: nearly all actives have a fitted effect of over 70% in size)). Conditions: Zika NS2B-NS3 unlinked protease, AMC fluorogenic substrate; series mostly up to 54.1 µM.
Outline: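 Unlinked Zika NS2B hydrophilic domain–NS3 protease complex at 25 nM in 10 mM Tris-HCl pH 8.0, 0.01% Tween 20, with an AMC peptide substrate. Fluorescence change (340/450 nm) over 15 min at room temperature, normalized to controls, fitted to 4-parameter Hill.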
With NCC(CP(=O)(O)O)c1ccc(Cl)cc1 (centres undefined) the Potency was “inactive”. For CO[C@H]1CC=C2CCN3CCC4=C(CC(=O)OC4)[C@]23C1, the Potency was “inactive”. With O=c1ccc2[nH]cc(C3=CCNCC3)c2[nH]1 the Potency was 26.7 µM (active). NC(N)=NOCC[C@H](N)C(=O)O was tested, and the Potency was “inactive”. In the case of C[N+](C)(C)CCOC(=O)CBr, the Potency is reported as “inactive”. In the case of C[N+](C)(C)CC#CCN1CCCC1=O, the Potency is reported as “inactive”. With CN1CC[C@@]2(C)c3cc(OC(=O)Nc4ccccc4)ccc3N(C)[C@@H]12 the Potency was “inactive”. C[CH2][Hg][S]c1ccccc1C(=O)O was tested, and the Potency was “inactive”. For Cc1cc(C)cc(C(=O)OC2C[C@H]3CC[C@@H](C2)N3C)c1 (some centres undefined), the Potency was “inactive”. In the case of CCCSP(=O)(OCC)SCCC, the Potency is reported as “inactive”. Nc1ccc(CCN2CCN(c3cccc(C(F)(F)F)c3)CC2)cc1 was tested, and the Potency was “inactive”. With c1ccc2c(N3CCNCC3)cccc2c1 the Potency was “inactive”. In the case of CC(C)[C@@]1(NC(=O)[C@@H]2C[C@@H]3c4cccc5[nH]cc(c45)C[C@H]3N(C)C2)O[C@@]2(O)[C@@H]3CCCN3C(=O)[C@H](Cc3ccccc3)N2C1=O, the Potency is reported as “inactive”. In the case of CC(C)(C)c1cc(C=C(C#N)C#N)cc(C(C)(C)C)c1O, the Potency is reported as “inactive”. For N#CC(C#N)=Cc1cc(O)c(O)c(O)c1, the Potency was “inactive”. C[N+](C)(C)CC#CCOC(=O)Nc1cccc(Cl)c1 was tested, and the Potency was “inactive”. For COc1ccc2[nH]cc(CCN)c2c1, the Potency was “inactive”. With Cc1cccc(C(C)c2cnc[nH]2)c1C (centres undefined) the Potency was “inactive”. For CC(N)Cc1c[nH]c2ccc(OCc3cccs3)cc12 (centres undefined), the Potency was “inactive”. In the case of CC(=O)c1c(O)c(C)c(O)c(Cc2c(O)c3c(c(C(=O)/C=C/c4ccccc4)c2O)OC(C)(C)C=C3)c1O, the Potency is reported as “inactive”. CCCN(CCC)CCc1c[nH]c2ccc(C(N)=O)cc12 was tested, and the Potency was “inactive”. In the case of C[N+]1(C)CCOC(O)(c2ccc(-c3ccc(C4(O)C[N+](C)(C)CCO4)cc3)cc2)C1 (centres undefined), the Potency is reported as “inactive”. CN1C2CCC1CC(OC(c1ccccc1)c1ccccc1N)C2 (centres undefined) was tested, and the Potency was “inactive”. With O=c1c2ccccc2[se]n1-c1ccccc1 the Potency was “inactive”. C=C(C)[C@H]1O[C@H]2CC[C@@]3(C)[C@@](O)(CC[C@H]4[C@@H]5OC(C)(C)[C@H]6C[C@@H]7C(=C)Cc8c(Cl)cc9[nH]c(c5c9c8[C@@]76O)[C@@]43C)[C@]23O[C@@H]3[C@H]1O was tested, and the Potency was “inactive”. For CN(C(=O)Cc1ccc(Cl)c(Cl)c1)C(CN1CCCC1)c1cccc(OCC(=O)O)c1 (centres undefined), the Potency was “inactive”. For CP(=O)(O)C1=CCNCC1, the Potency was “inactive”. With CCCN(CCC)CCc1ccc(O)c(O)c1 the Potency was “inactive”. For CCCN(CCC)C1Cc2cc(OC)c(OC)cc2C1, the Potency was “inactive”. In the case of CC(Cc1ccc(OCC(=O)O)cc1)NCC(O)c1cccc(Cl)c1 (centres undefined), the Potency is reported as “inactive”. In the case of NCCc1c[nH]c2ccc(C(N)=O)cc12, the Potency is reported as “inactive”. CN1CCC(c2c[nH]c3ccc(O)cc23)CC1 was tested, and the Potency was “inactive”. With Cc1[nH]c2ccc(O)cc2c1CCN the Potency was “inactive”. CN1c2ccccc2C(NCCCCCCC(=O)O)c2ccc(Cl)cc2S1(=O)=O (centres undefined) was tested, and the Potency was “inactive”.
